# Columns and labels:
# Assay in all cases: PBM binding z-score (relative to random genomic background probes); higher = stronger binding; sequences stand for … in GC…GCGATTGACAGCGTAGAATGAAGG
# [1] = tested on: RARb homodimer (NR concentration 270 nM)
# In short: (§1)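 Antibodies against each partner of ligand-free nuclear receptor dimers (one per run) detected binding on custom Agilent 4×180K protein-binding microarrays after 1 h incubation. The double-stranded probes had 34-nt variable regions carrying direct-repeat seeds, single-nucleotide variants, half-site ablations and random human genomic background sequences. Binding z-scores, from regression-normalized fluorescence, use the random background probes as reference.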
# [2] = tested on: RARg:RXRa (NR concentration 270 nM, RXRa partner concentration 90 nM)
# In short: as §1
# [3] = tested on: RARg homodimer (NR concentration 270 nM)
# In short: as §1
# [4] = tested on: RXRa DBDmut IVT, anti-RXR (DBD mutation: RXRa K156A/R161A, NR concentration 90 nM)
# In short: as §1
# [5] = tested on: RXRa homodimer (NR concentration 180 nM)
# In short: as §1
# [6] = tested on: THRa:RXRa (NR concentration 90 nM, RXRa partner concentration 90 nM)
# In short: as §1
# [7] = tested on: THRa homodimer (NR concentration 90 nM)
# In short: as §1
# [8] = tested on: VDR:RXRa (NR concentration 270 nM, RXRa partner concentration 90 nM)
# In short: as §1
# [9] = tested on: VDR homodimer (NR concentration 270 nM)
# In short: as §1
sequence,measurement,setting,value
GCGACTGGTGCATCAGCAGGTTACCATAACTTAA,PBM binding z-score,[1],0.107
same,PBM binding z-score,[2],-0.0711
same,PBM binding z-score,[3],-0.351
same,PBM binding z-score,[4],-0.127
same,PBM binding z-score,[5],-0.12
same,PBM binding z-score,[6],0.163
same,PBM binding z-score,[7],-0.356
same,PBM binding z-score,[8],-0.435
same,PBM binding z-score,[9],-0.21
GCTGGTAGGTCAGGTTGGTCAGCTAACGGGTACG,PBM binding z-score,[1],2.87
same,PBM binding z-score,[2],2.48
same,PBM binding z-score,[3],3.76
same,PBM binding z-score,[4],0.0797
same,PBM binding z-score,[5],1.23
same,PBM binding z-score,[6],1.12
same,PBM binding z-score,[7],0.417
same,PBM binding z-score,[8],1.04
same,PBM binding z-score,[9],0.965
CCGCCTGGGGCAAGGTTACCATAACGCACAGCCA,PBM binding z-score,[1],1.52
same,PBM binding z-score,[2],1.06
same,PBM binding z-score,[3],1.1
same,PBM binding z-score,[4],-0.994
same,PBM binding z-score,[5],0.987
same,PBM binding z-score,[6],1.3
same,PBM binding z-score,[7],0.7
same,PBM binding z-score,[8],0.149
same,PBM binding z-score,[9],-0.0695
CTTCCAAGGTCAAGGTCAGTGAAAGAGACTCGAA,PBM binding z-score,[1],5.12
same,PBM binding z-score,[2],6.79
same,PBM binding z-score,[3],7.26
same,PBM binding z-score,[4],3.07
same,PBM binding z-score,[5],6.55
same,PBM binding z-score,[6],4.54
same,PBM binding z-score,[7],3.64
same,PBM binding z-score,[8],4.87
same,PBM binding z-score,[9],2.79
CCTTACGGGTCACTCCAGGTTGTAGCATCGGAGT,PBM binding z-score,[1],2.84
same,PBM binding z-score,[2],4.14
same,PBM binding z-score,[3],3.94
same,PBM binding z-score,[4],1.67
same,PBM binding z-score,[5],4.11
same,PBM binding z-score,[6],4.56
same,PBM binding z-score,[7],0.074
same,PBM binding z-score,[8],3.62
same,PBM binding z-score,[9],1.05
CGTCCAAGGGCATAGGAGGTCAGTGAAGACAGAT,PBM binding z-score,[1],3.72
same,PBM binding z-score,[2],3.42
same,PBM binding z-score,[3],3.68
same,PBM binding z-score,[4],1.44
same,PBM binding z-score,[5],2.65
same,PBM binding z-score,[6],4.64
same,PBM binding z-score,[7],0.738
same,PBM binding z-score,[8],3.99
same,PBM binding z-score,[9],2.25
ATATGTAGGTTACATCCGGGTCATTCGGGCTATG,PBM binding z-score,[1],2.99
same,PBM binding z-score,[2],3.7
same,PBM binding z-score,[3],2.26
same,PBM binding z-score,[4],1.22
same,PBM binding z-score,[5],3.01
same,PBM binding z-score,[6],3.69
same,PBM binding z-score,[7],2.36
same,PBM binding z-score,[8],3.9
same,PBM binding z-score,[9],3.19
ACTATTAGTTGACTTAGGACAACCGATACGACGC,PBM binding z-score,[1],0.766
same,PBM binding z-score,[2],0.732
same,PBM binding z-score,[3],1.04
same,PBM binding z-score,[4],0.853
same,PBM binding z-score,[5],0.557
same,PBM binding z-score,[6],2.12
same,PBM binding z-score,[7],1.88
same,PBM binding z-score,[8],0.499
same,PBM binding z-score,[9],0.342
TCTGCTAGGTCAGTTGGTCAGCCAACGAGCTGCC,PBM binding z-score,[1],2.3
same,PBM binding z-score,[2],2.84
same,PBM binding z-score,[3],3.3
same,PBM binding z-score,[4],0.162
same,PBM binding z-score,[5],0.782
same,PBM binding z-score,[6],1.06
same,PBM binding z-score,[7],-0.436
same,PBM binding z-score,[8],-0.0135
same,PBM binding z-score,[9],-0.81
CCTAGTAGGTCAGGAGGTCACACACCGGATATGA,PBM binding z-score,[1],5.24
same,PBM binding z-score,[2],7.25
same,PBM binding z-score,[3],6.37
same,PBM binding z-score,[4],1.03
same,PBM binding z-score,[5],7.18
same,PBM binding z-score,[6],3.91
same,PBM binding z-score,[7],2.34
same,PBM binding z-score,[8],4.92
same,PBM binding z-score,[9],3.13
CGAACTAGGTCATCCAGAACAGTGAATACATTGA,PBM binding z-score,[1],2.8
same,PBM binding z-score,[2],4.03
same,PBM binding z-score,[3],4.69
same,PBM binding z-score,[4],2.23
same,PBM binding z-score,[5],2.89
same,PBM binding z-score,[6],2.64
same,PBM binding z-score,[7],1.15
same,PBM binding z-score,[8],2.56
same,PBM binding z-score,[9],1.17
CCGACTGGGGCAAAGGTTGCCATACTCAGTACGA,PBM binding z-score,[1],0.697
same,PBM binding z-score,[2],1.32
same,PBM binding z-score,[3],0.395
same,PBM binding z-score,[4],-0.142
same,PBM binding z-score,[5],1.32
same,PBM binding z-score,[6],0.333
same,PBM binding z-score,[7],-0.54
same,PBM binding z-score,[8],0.133
same,PBM binding z-score,[9],0.111
TCGAGTAGGTTAGTCGTGGCATTCAGCCAACATA,PBM binding z-score,[1],-0.359
same,PBM binding z-score,[2],-0.49
same,PBM binding z-score,[3],-0.451
same,PBM binding z-score,[4],-0.0351
same,PBM binding z-score,[5],-0.388
same,PBM binding z-score,[6],-0.461
same,PBM binding z-score,[7],-1.11
same,PBM binding z-score,[8],-0.0269
same,PBM binding z-score,[9],-0.659
TCTTGTAGATCGGCAGGTTAAGAAAGCTGGCCAA,PBM binding z-score,[1],0.124
same,PBM binding z-score,[2],-0.0429
same,PBM binding z-score,[3],-0.399
same,PBM binding z-score,[4],0.729
same,PBM binding z-score,[5],0.269
same,PBM binding z-score,[6],0.308
same,PBM binding z-score,[7],-0.309
same,PBM binding z-score,[8],0.405
same,PBM binding z-score,[9],-0.0576
CGTCCAAGGTCAAGGGTCAGTGAAGAGATGACGG,PBM binding z-score,[1],5.05
same,PBM binding z-score,[2],7.4
same,PBM binding z-score,[3],7.41
same,PBM binding z-score,[4],3.29
same,PBM binding z-score,[5],8.75
same,PBM binding z-score,[6],4.58
same,PBM binding z-score,[7],2.82
same,PBM binding z-score,[8],5.63
same,PBM binding z-score,[9],3.3
CTCGAAAGGTCGTGCTCAGGTTAGTATACCAAAC,PBM binding z-score,[1],3.37
same,PBM binding z-score,[2],5.5
same,PBM binding z-score,[3],4.17
same,PBM binding z-score,[4],2.12
same,PBM binding z-score,[5],5.47
same,PBM binding z-score,[6],3.73
same,PBM binding z-score,[7],0.934
same,PBM binding z-score,[8],3.79
same,PBM binding z-score,[9],1.3
CTCGAAAGGTCGTGCTCAGGTGAGTATACCAAAC,PBM binding z-score,[1],2.75
same,PBM binding z-score,[2],5.07
same,PBM binding z-score,[3],3.86
same,PBM binding z-score,[4],2.05
same,PBM binding z-score,[5],4.63
same,PBM binding z-score,[6],4.17
same,PBM binding z-score,[7],1.08
same,PBM binding z-score,[8],3.39
same,PBM binding z-score,[9],1.2
TCTTGTAGATCAAGCAGGCTAAGAAAGCCTGAGT,PBM binding z-score,[1],-0.885
same,PBM binding z-score,[2],-0.605
same,PBM binding z-score,[3],-0.521
same,PBM binding z-score,[4],0.402
same,PBM binding z-score,[5],-0.67
same,PBM binding z-score,[6],-0.805
same,PBM binding z-score,[7],-0.733
same,PBM binding z-score,[8],-0.214
same,PBM binding z-score,[9],-0.349
TTATCAAGGTGAGCTGAGGTCGTTGATCCAACTC,PBM binding z-score,[1],1.62
same,PBM binding z-score,[2],1.33
same,PBM binding z-score,[3],1.07
same,PBM binding z-score,[4],0.397
same,PBM binding z-score,[5],1.59
same,PBM binding z-score,[6],4.64
same,PBM binding z-score,[7],2.47
same,PBM binding z-score,[8],3.93
same,PBM binding z-score,[9],2.33
GATACAGGGTCAACGCCAGAGTACGCGTATTGAT,PBM binding z-score,[1],3.62
same,PBM binding z-score,[2],5.79
same,PBM binding z-score,[3],6.23
same,PBM binding z-score,[4],2.6
same,PBM binding z-score,[5],6.68
same,PBM binding z-score,[6],3.42
same,PBM binding z-score,[7],1
same,PBM binding z-score,[8],4.77
same,PBM binding z-score,[9],2.52
TAGCCTAGGTCATCCGGGCCAGTATAGTGTCGGC,PBM binding z-score,[1],3.17
same,PBM binding z-score,[2],4.1
same,PBM binding z-score,[3],4.53
same,PBM binding z-score,[4],1.24
same,PBM binding z-score,[5],2.96
same,PBM binding z-score,[6],3.16
same,PBM binding z-score,[7],1.16
same,PBM binding z-score,[8],3.81
same,PBM binding z-score,[9],1.42
CCGACTTGGGCAGAAAGGTTACCATACCATCCGG,PBM binding z-score,[1],1.52
same,PBM binding z-score,[2],0.806
same,PBM binding z-score,[3],0.702
same,PBM binding z-score,[4],-0.476
same,PBM binding z-score,[5],1.3
same,PBM binding z-score,[6],0.651
same,PBM binding z-score,[7],-0.379
same,PBM binding z-score,[8],0.0426
same,PBM binding z-score,[9],-0.411
GCATATAGGTAATACAAGGTGAAAGTTCGATTGT,PBM binding z-score,[1],1.57
same,PBM binding z-score,[2],0.972
same,PBM binding z-score,[3],0.602
same,PBM binding z-score,[4],0.513
same,PBM binding z-score,[5],1.5
same,PBM binding z-score,[6],4.27
same,PBM binding z-score,[7],1.28
same,PBM binding z-score,[8],1.17
same,PBM binding z-score,[9],0.723
TTACCAAGGTGAGCTGAGGTCGTTGAACCAACTC,PBM binding z-score,[1],1.77
same,PBM binding z-score,[2],1.21
same,PBM binding z-score,[3],0.931
same,PBM binding z-score,[4],-0.0646
same,PBM binding z-score,[5],1.57
same,PBM binding z-score,[6],4.77
same,PBM binding z-score,[7],2.02
same,PBM binding z-score,[8],4.25
same,PBM binding z-score,[9],2.01
GCCACTGGGGCATCAGCAGGTTACCATAACTTAA,PBM binding z-score,[1],0.865
same,PBM binding z-score,[2],0.714
same,PBM binding z-score,[3],0.439
same,PBM binding z-score,[4],-0.45
same,PBM binding z-score,[5],0.212
same,PBM binding z-score,[6],0.803
same,PBM binding z-score,[7],-0.0926
same,PBM binding z-score,[8],-0.378
same,PBM binding z-score,[9],-0.602
CAGCGTAGGTCAGGGCCAGTATAGGAGGAACGTT,PBM binding z-score,[1],2.49
same,PBM binding z-score,[2],3.4
same,PBM binding z-score,[3],4.22
same,PBM binding z-score,[4],-0.29
same,PBM binding z-score,[5],2.04
same,PBM binding z-score,[6],1.24
same,PBM binding z-score,[7],-0.0112
same,PBM binding z-score,[8],0.388
same,PBM binding z-score,[9],-0.494

# From the supplement of paper PMC6555819
